# Most compounds without a hit are left out; they make up all but 2% or so of the library.
# sPLA2-III inh: human group III sPLA2 inhibitors, primary screen, biochemical, QFRET, BODIPY PC-A2 liposome substrate; hit rate 0.56% among 370,000; AID 743126, 2013; inhibition, % at 12.2 µM; Group 3 secretory phospholipase A2 (Homo sapiens), Q9NZ20; QFRET BODIPY PC-A2 liposome hydrolysis, fluorescence;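 active = inhibition above mean plus 3 SD of compounds lying within the high and low control bounds, cut at about 19% in these data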;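 note: 0% = median of test compound wells and 100% = no enzyme DMSO wells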
# APOBEC3A inh: APOBEC3A ssDNA deaminase inhibitors, primary screen, selectivity assay for APOBEC3G inhibitor project, biochemical, FAM/TAMRA oligo cleavage fluorescence | inhibition, % at 20 µM | recombinant A3A, FAM/TAMRA ssDNA deamination fluorescence | hit rate 0.41% among 330,000 | AID 493011, 2011;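 active = at least 40% inhibition at 20 µM here, with at most 30% in a related deaminase screen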;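 note: plate controls were A3A with DMSO for no effect and wells lacking A3A enzyme for full effect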
# Target sequence (P31941 whole entry, looked up): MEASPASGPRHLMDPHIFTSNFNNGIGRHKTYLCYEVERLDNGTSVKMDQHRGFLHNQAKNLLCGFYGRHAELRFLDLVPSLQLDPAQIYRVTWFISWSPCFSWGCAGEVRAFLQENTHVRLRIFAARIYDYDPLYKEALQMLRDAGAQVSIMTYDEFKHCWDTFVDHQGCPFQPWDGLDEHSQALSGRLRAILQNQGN
# Fh CTSL1 inh: Fasciola hepatica cathepsin L1 inhibitors, primary screen, counter-screen for PFM18AAP inhibitor project, biochemical, QFRET, fluorogenic peptide substrate; recombinant F. hepatica cathepsin L1, Z-Leu-Arg-MCA fluorescence; inhibition, % at 5.96 µM; hit rate 0.49% among 300,000; AID 1906, 2009;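 active = inhibition above the mean of all tested compounds plus 3 SD, set per screening campaign, cut at about 17% in these data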;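 note: 0% = plate median of test compound wells and 100% = 1 µM Z-Phe-Ala-diazomethylketone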
# A3G deaminase: APOBEC3G DNA deaminase inhibitors, primary screen, biochemical, fluorescence, single-stranded DNA substrate, uHTS; inhibition, % at 20 µM; recombinant A3G, ssDNA deamination FAM/TAMRA fluorescence; hit rate 0.28% among 330,000;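 active = inhibition of at least 40% at 20 µM, with no more than 30% in the related APOBEC3A deaminase screen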;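 note: plate controls were DMSO wells with A3G for no effect and wells lacking A3G enzyme for full effect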
# Target sequence (Q9HC16 whole entry, looked up): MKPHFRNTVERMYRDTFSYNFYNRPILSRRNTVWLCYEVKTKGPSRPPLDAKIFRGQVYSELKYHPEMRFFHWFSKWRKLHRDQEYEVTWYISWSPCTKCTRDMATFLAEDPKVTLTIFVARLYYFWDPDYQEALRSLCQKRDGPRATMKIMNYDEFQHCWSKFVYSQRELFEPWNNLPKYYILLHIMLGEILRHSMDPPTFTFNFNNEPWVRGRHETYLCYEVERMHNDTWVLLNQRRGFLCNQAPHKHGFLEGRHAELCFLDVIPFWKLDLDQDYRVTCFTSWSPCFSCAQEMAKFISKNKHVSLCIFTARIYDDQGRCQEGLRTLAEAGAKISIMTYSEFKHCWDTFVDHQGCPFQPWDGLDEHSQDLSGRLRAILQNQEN
# NALP1 inh: NALP1 inflammasome inhibitors in reconstituted yeast, colorimetric, S. cerevisiae, triplicate retest. S. cerevisiae NALP1/ASC/caspase-1 growth, X-gal OD620, 72 h. inhibition, % at 10 µM. hit rate 0.61% among 280,000. AID 2071, 2009; in the data active = inhibition mostly above about 24%, no sharp cut-off; inactive = mostly below about 32%
# hGIII sPLA2 conf: human group III sPLA2 inhibitors, confirmation, biochemical, QFRET, triplicate; shares compounds with sPLA2-III inh; recombinant hGIII-sPLA2, BODIPY PC-A2 QFRET fluorescence; inhibition, % at 12.2 µM; hit rate 34% among 2,000; AID 743280, 2014;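 active = mean inhibition across triplicates above the hit cutoff set in the earlier primary screen, cut at about 19% in these data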;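 note: 0% = enzyme with DMSO and 100% = DMSO wells lacking enzyme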
# BODIPY interf: 535nm fluorescence optical interference, confirmation, artefact control for HGIII-sPLA2 inhibitor project, biochemical, QFRET. shares compounds with sPLA2-III inh. BODIPY FL product fluorescence interference. inhibition, % at 12.2 µM. hit rate 8.5% among 2,000;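 active = average inhibition above the solvent-only control mean plus 3 SD, cut at about 6% in these data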;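 note: 0% = DMSO with substrate plus product and 100% = DMSO with substrate alone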
# BODIPY interf DR: 535nm fluorescence optical interference, dose response, artefact control for HGIII-sPLA2 inhibitor project, biochemical, QFRET; shares compounds with sPLA2-III inh; BODIPY FL product fluorescence interference, cell-free; IC50, µM; 240 tested, under 10 active; AID 743455, 2014;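 active = IC50 at or below 10 µM; inactive = IC50 above 10 µM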
# Starred values were filed as active, the others as inactive; x = not tested or not shown.
SMILES,sPLA2-III inh,APOBEC3A inh,Fh CTSL1 inh,A3G deaminase,NALP1 inh,hGIII sPLA2 conf,BODIPY interf,others
COc1ccccc1CNC(=O)NCCCN1CCN(c2ccc(F)cc2)CC1,8,x,x,x,x,x,x,
c1ccc(-c2nccnc2-c2ccccc2)cc1,22*,-3,-3,-7,x,3,-4,
COc1ccc(OCC(=O)c2c[nH]c3ccccc23)cc1,-4,-4,3,-6,8,x,x,
Cc1ccc(CN2CCCCC(NC(=O)c3ccc(F)c(F)c3)C2=O)cc1 (centres undefined),4,x,x,x,x,x,x,
CC(=O)Nc1ccc(S(=O)(=O)Nc2cc(Cl)ccc2N2CCOCC2)cc1,-3,-4,x,-6,x,x,x,
COc1cc(N(C)C)ccc1C=c1c2ccccc2n2c1cc(-c1ccccc1)[n+]2C,45*,x,x,x,x,52*,-19,BODIPY interf DR=>122
c1ccc(-c2nnc3n2N=C(c2ccc4ccccc4c2)CS3)cc1,2,x,x,x,x,x,x,
CC(=O)Nc1ccc(NC(=S)NC(=O)c2ccc([N+](=O)[O-])cc2)cc1,24*,6,3,-16,27,7,-5,
CC(=O)NC(Cc1ccccc1)P(=O)(O)O (centres undefined),4,x,x,x,x,x,x,
COc1ccc(-n2c(COc3ccc(C)cc3)nnc2SCC(=O)Nc2ccc(S(=O)(=O)Nc3cc(C)nc(C)n3)cc2)cc1,-61,x,x,x,x,x,x,
NC(N)=NS(=O)(=O)c1ccc(NC(=S)NC(=O)/C=C/c2ccc(F)cc2)cc1,22*,5,3,-1,15,4,-5,
CCC(=O)Nc1nnc(SCC(=O)NCC2CCCO2)s1 (centres undefined),5,2,5,-6,16,x,x,
CC(C)(C)NC(=O)c1cccc2c1OC(C)(C)C2,24*,-1,1,-3,30,6,-9,
CC1CCCC(NC(=O)CSC2=Nc3ccccc3C3CC=NN23)C1C (centres undefined),-4,-3,x,-4,x,x,x,
Cc1cccc(C(=O)NNC(=S)NC(=O)c2ccccc2)c1,23*,4,0,7,x,36*,-5,BODIPY interf DR=>122
CCCCC(=O)Nc1nc2c(OC)ccc(OC)c2s1,8,3,-2,6,-4,x,x,
C=CCN1[C@H](CO)[C@H](c2ccc(Br)cc2)[C@@H]1C#N,9,x,x,x,x,x,x,
O=c1[nH]c2ccccc2n2c(C(F)(F)F)nnc12,20*,-4,1,-9,9,3,-8,
CCCc1nnc(SCC(=O)N2CCCCC2C)n1CCCOC (centres undefined),-1,2,-1,1,3,x,x,
Cc1cc(C)cc(OC(C)CCN2CCC(C(O)(c3ccccc3)c3ccccc3)CC2)c1 (centres undefined),-15,x,x,x,x,x,x,
Cc1ccccc1Nc1ccc(S(=O)(=O)N2CCOCC2)cc1[N+](=O)[O-],20*,-2,5,-11,39,7,-9,
O=C(NCCc1ccc(F)cc1)c1ccc2c(c1)ncn2C1CCCCC1,-8,x,x,x,x,x,x,
C[C@H](NC(=O)c1ccco1)C(=O)Nc1nc(-c2ccccn2)cs1,3,x,x,x,x,x,x,
CN1/C(=C\C(=O)Nc2ccc(F)cc2)C(C)(C)c2ccccc21,31*,6,5,0,34,28*,3,BODIPY interf DR=>122
Cc1cc(C)c2nc(NNC(=O)c3ccc(S(=O)(=O)N4CCCCC4)cc3)sc2c1,46*,1,0,0,25,53*,-2,BODIPY interf DR=>122
SMILES,sPLA2-III inh,APOBEC3A inh,Fh CTSL1 inh,A3G deaminase,NALP1 inh,hGIII sPLA2 conf,BODIPY interf,others
COc1ccc(-c2nnn3c2Cn2c4ccccc4c(=O)n2[C@@H](C)C3)cc1,-4,x,x,x,x,x,x,
COc1ccc(/C=N/NC(=O)c2ccccc2O)cc1Cn1cc([N+](=O)[O-])cn1,-7,-1,-1,-3,-68,x,x,
O=C(OC[C@@H]1CCCN2CCCC[C@H]12)c1cc2ccccc2oc1=O,20*,3,10,1,29,2,-7,
COc1ccc(C(=O)Nc2nc3ccccc3[nH]2)cc1OC,2,10,3,-8,2,x,x,
COC(=O)c1c(NC(=O)C(=O)NCCCN2CCOCC2)sc2c1CC(C)(C)OC2,-1,-2,-1,1,8,x,x,
CCCCCOc1ccc(CSC(=N)N)cc1[N+](=O)[O-],45*,-3,1,-9,0,30*,-18,BODIPY interf DR=>122
CCCCOc1ccc(C(C)NC(=O)C2CCCN(S(=O)(=O)CCC)C2)cc1 (centres undefined),20*,-1,-2,-8,22,-4,-19,
Cc1cc(C)n(-c2ccc(C(=O)NCc3ccc4c(c3)OCO4)cc2)n1,-7,-3,3,-5,-2,x,x,
COC(=O)[C@]12C[C@H](CC(=O)N3CCOCC3)C(=O)N(Cc3ccc(Cl)cc3Cl)C1=C[C@H](C1CCCC1)O[C@@H]2C,77*,x,x,x,x,-16,-23,
Oc1ccccc1N=Nc1ccccc1O,36*,x,x,x,6,36*,5,BODIPY interf DR=>122
CC(C)c1ccc(Nc2nnc(SCC(=O)Nc3ncc(S(=O)(=O)c4ccc([N+](=O)[O-])cc4)s3)s2)cc1,-8,19,4,-8,5,x,x,
CCOc1ccc(NC(=S)NC(=O)c2c(Cl)cnn2CC)c([N+](=O)[O-])c1,22*,1,3,-5,10,20*,-2,
COc1ccc(NS(=O)(=O)c2cc(N)ccc2N2CCCC2)cc1,21*,-1,x,9,x,8,3,
O=C(COc1ccc(Br)cc1)NNC(=S)NC(=O)c1ccccc1[N+](=O)[O-],23*,x,1,x,-36,43*,-15,
COC(=O)C1CCN(C(=O)CN2CCC(C(=O)c3ccc(C)cc3)CC2)CC1,3,x,x,x,x,x,x,
Cc1ccc(C)c(NC(=S)N/N=C/C(C)c2ccccc2)c1 (centres undefined),22*,1,-2,-11,-10,14,0,
CCCCOc1ccc(Br)cc1CSC(=N)N,44*,x,x,x,21,25*,-26,
Cc1ccc(C)c(NC(=O)c2cnccn2)c1,7,0,-2,1,-3,x,x,
NC(=O)C1CCN(c2nc(-c3ccc(Br)cc3)cs2)CC1,23*,-3,-6,-4,21,14,0,

# Screening data from PubChem.
